The results in this text go back to PubChem BioAssay (NCI).

Each structure is given as a SMILES string. Values joined by “and” are separate entries in the source; they are usually repeats but may differ in a detail not shown here. Identical values can stand only once. About 83,000 compounds went through this panel and 20% of them were active in at least one assay; those are over-represented in the sample as a whole.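 Single-concentration screen, 48 h exposure, 96-well plates. Endpoint: percent growth. Below 10 = active.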 Unmarked numbers belong to inactive results. Active and inactive are the calls of the source.

Some test systems named below: HCT-15 colon; HT29 colon; U251 CNS; PC-3 prostate; SK-MEL-5 melanoma; UACC-62 melanoma; LOX IMVI melanoma; SK-MEL-28 melanoma; SK-MEL-2 melanoma; EKVX NSCLC; SN12C renal; UO-31 renal; TK-10 renal; ACHN renal; CAKI-1 renal; A498 renal; HL-60(TB) leukemia; SNB-75 CNS; SNB-19 CNS; CCRF-CEM leukemia.
Common to all, as to test: NCI-60 one-dose screen, 48 h (100 = growth as untreated, 0 = no growth, -100 = all killed)
Common to all, as to conditions: 10 µM unless noted

As to `Cn1cc(C(=O)C[n+]2ccccc2)c2ccccc21`, the growth with HCT-15 colon was 110%; in the test with HT29 colon, 105%; in the test on U251 CNS, 97%; with PC-3 prostate it was 90.4%; with SK-MEL-5 melanoma, 97.9%; in the test on UACC-62 melanoma, 105%. The growth was 93.2% with LOX IMVI melanoma; 114% in the test on SK-MEL-28 melanoma; 104% in the test with SK-MEL-2 melanoma; 65.4% with EKVX NSCLC; 101% in the test on SN12C renal; 98% in the test on UO-31 renal. Also, the growth with TK-10 renal is 115%; in the test on ACHN renal, 109%; with CAKI-1 renal it was 99.5%; with A498 renal it was 84.8%; in the test with HL-60(TB) leukemia it was 98.8%.

On to `CC[C@H](C)[C@H](NC(=O)[C@H]1CCCCN1C)C(=O)N(C)[C@H](C[C@@H](OC(C)=O)c1cccc(C(=O)N[C@@H](Cc2ccccc2)C[C@H](C)C(=O)OC)n1)C(C)C`, for which the growth in the test on HT29 colon was -5.46% (active); in the test with SNB-75 CNS, 23.5%; in the test on SNB-19 CNS, 33.1%; with U251 CNS it was 14.3%; with PC-3 prostate it was 18.9%; in the test on SK-MEL-5 melanoma, -14.5% (active). Further, the growth in the test with UACC-62 melanoma was 38.6%; in the test on LOX IMVI melanoma, 14.6%; in the test with SK-MEL-28 melanoma it was 62.8%; in the test on SK-MEL-2 melanoma, 22.1%; in the test on EKVX NSCLC it was 53.4%; in the test on SN12C renal it was 29.8%. For the same molecule, the growth with UO-31 renal was 40.7%; in the test on TK-10 renal it was 34.4%; in the test with ACHN renal, 24.6%; in the test with CAKI-1 renal, 25.4%; with A498 renal, -5.01% (active); with HL-60(TB) leukemia, -42.9% (active). Besides, the growth with CCRF-CEM leukemia was 14.4%.

For `CNC(=O)O/N=C(\SC)C(=O)N(C)C`, the growth with HCT-15 colon was 105%; in the test on SNB-75 CNS it was 101%; with U251 CNS, 101%; in the test on PC-3 prostate, 85%; in the test on SK-MEL-5 melanoma, 109%; with UACC-62 melanoma, 111%. Also, the growth with LOX IMVI melanoma was 90.4%; in the test with SK-MEL-28 melanoma, 113%; in the test on EKVX NSCLC, 112%; in the test with SN12C renal it was 104%; with UO-31 renal, 93.1%; with TK-10 renal, 103%. The growth in the test with ACHN renal was 101%; in the test on CAKI-1 renal, 107%; in the test on A498 renal, 95.8%; in the test on HL-60(TB) leukemia, 88.9%; with CCRF-CEM leukemia, 92.2%.

For the molecule `Cc1cc[n+](CCc2ccccc2)cc1`, the growth in the test on HCT-15 colon is 109% and 106%; with HT29 colon it was 98.4% and 92.6%; in the test with SNB-19 CNS, 102% and 106%; with PC-3 prostate, 101%; with UACC-62 melanoma, 102% and 116%; in the test with SK-MEL-28 melanoma, 103% and 101%. The growth in the test with SN12C renal was 102% and 105%; in the test on UO-31 renal, 57.8% and 85.1%; in the test with TK-10 renal, 91.8% and 106%; in the test on ACHN renal it was 103%; with CAKI-1 renal, 97% and 98.7%; in the test with A498 renal it was 83.9% and 93.6%. For the same molecule, the growth in the test on HL-60(TB) leukemia is 97.8% and 95.8%; in the test with CCRF-CEM leukemia, 101%.

As to `C[C@H](O)CCC(=O)c1ccoc1`, the growth is 110% in the test with HCT-15 colon; 106% in the test on HT29 colon; 100% in the test with SNB-19 CNS; 102% with U251 CNS; 95.7% in the test on PC-3 prostate; 99.9% in the test on SK-MEL-5 melanoma. Moreover, the growth is 96% in the test with UACC-62 melanoma; 95.5% in the test on LOX IMVI melanoma; 110% with SK-MEL-2 melanoma; 104% in the test on EKVX NSCLC; 96.9% in the test with SN12C renal; 98.9% in the test on UO-31 renal. For the same molecule, the growth in the test on TK-10 renal was 103%; with ACHN renal it was 114%; in the test on CAKI-1 renal it was 101%; with A498 renal it was 103%; in the test on HL-60(TB) leukemia, 99.4%; in the test with CCRF-CEM leukemia, 98.1%.

Consider `O=C(CBr)OCCOC(=O)CBr`, for which the growth in the test with HCT-15 colon is 72.4%; with HT29 colon it was 92.5%; in the test on SNB-19 CNS, 104%; in the test on U251 CNS, 87.4%; in the test with PC-3 prostate it was 84.1%; with SK-MEL-5 melanoma, 99.3%. In addition, the growth is 81.4% with UACC-62 melanoma; 37.1% with LOX IMVI melanoma; 79.5% in the test with SK-MEL-28 melanoma; 103% with SK-MEL-2 melanoma; 101% in the test on EKVX NSCLC; 58% with SN12C renal. Moreover, the growth in the test with TK-10 renal is 130%; in the test on ACHN renal, 83%; in the test with CAKI-1 renal it was 33.5%; with A498 renal, 150%; in the test with HL-60(TB) leukemia, 42.4%; in the test with CCRF-CEM leukemia, -15.5% (active).

As for `Oc1ccccc1C=NCCN=Cc1ccccc1O.[Fe]`, the growth in the test on HT29 colon is 72.4%; with SNB-75 CNS, 77.2%; with SNB-19 CNS it was 87.1%; in the test with U251 CNS it was 26.4%; in the test with PC-3 prostate, 79.2%; in the test with SK-MEL-5 melanoma, 66.5%. Besides, the growth in the test with UACC-62 melanoma was 58.4%; in the test on LOX IMVI melanoma it was -80.2% (active); with SK-MEL-28 melanoma it was 117%; in the test on SK-MEL-2 melanoma it was 92.4%; in the test on EKVX NSCLC, 110%; in the test on SN12C renal, 52%. Also, the growth was 72.3% in the test with UO-31 renal; 115% in the test with TK-10 renal; 92.3% with ACHN renal; 98.1% in the test on CAKI-1 renal; 65.5% in the test with A498 renal; 44.5% in the test on HL-60(TB) leukemia. In addition, the growth with CCRF-CEM leukemia was -32.9% (active).

With `COCC1OC2OC3C(COC)OC(OC4C(COC)OC(OC5C(COC)OC(OC6C(COC)OC(OC7C(COC)OC(OC8C(COC)OC(OC1C(O)C2O)C(O)C8O)C(O)C7O)C(O)C6O)C(O)C5O)C(O)C4O)C(O)C3O` (configuration not stated) (tested in a mixture with another compound), the growth with HCT-15 colon was 103%; in the test on HT29 colon, 109%; with SNB-19 CNS, 110%; in the test with U251 CNS it was 105%; with SK-MEL-5 melanoma, 103%; in the test on UACC-62 melanoma it was 107%. Besides, the growth in the test with LOX IMVI melanoma was 102%; in the test with SK-MEL-2 melanoma it was 65.7%; in the test with EKVX NSCLC, 105%; in the test with SN12C renal it was 97.6%; in the test on UO-31 renal, 97.3%; in the test with TK-10 renal, 146%. The values for the growth in the test with ACHN renal, in the test with CAKI-1 renal and in the test with A498 renal were 107%, 102% and 111%, respectively.
